Several values for one entry are separate records, joined by “and”; a condition that tells them apart may be missing. Equal entries are not always repeated. Records with an inconclusive call do not appear. Activity calls are given as the source filed them. Unless noted, calls follow the shape of the dose curve; as a rule, active = well fitted inhibition curve with a large enough effect; inconclusive = small, poorly fitted or top-dose-only effect; inactive = flat fitted curve, though single readings scatter.
Experiments:
[1] = target: Glucocorticoid receptor (Homo sapiens) (UniProt P04150); assay: GR-EFC Redistribution (AID 451; calls by dose curve); conditions: CHO-K1 GR-EFC translocation, beta-gal luminescence, 2 h
Chain of Glucocorticoid receptor (Homo sapiens) (P04150 whole entry, looked up, the tested form may be a part): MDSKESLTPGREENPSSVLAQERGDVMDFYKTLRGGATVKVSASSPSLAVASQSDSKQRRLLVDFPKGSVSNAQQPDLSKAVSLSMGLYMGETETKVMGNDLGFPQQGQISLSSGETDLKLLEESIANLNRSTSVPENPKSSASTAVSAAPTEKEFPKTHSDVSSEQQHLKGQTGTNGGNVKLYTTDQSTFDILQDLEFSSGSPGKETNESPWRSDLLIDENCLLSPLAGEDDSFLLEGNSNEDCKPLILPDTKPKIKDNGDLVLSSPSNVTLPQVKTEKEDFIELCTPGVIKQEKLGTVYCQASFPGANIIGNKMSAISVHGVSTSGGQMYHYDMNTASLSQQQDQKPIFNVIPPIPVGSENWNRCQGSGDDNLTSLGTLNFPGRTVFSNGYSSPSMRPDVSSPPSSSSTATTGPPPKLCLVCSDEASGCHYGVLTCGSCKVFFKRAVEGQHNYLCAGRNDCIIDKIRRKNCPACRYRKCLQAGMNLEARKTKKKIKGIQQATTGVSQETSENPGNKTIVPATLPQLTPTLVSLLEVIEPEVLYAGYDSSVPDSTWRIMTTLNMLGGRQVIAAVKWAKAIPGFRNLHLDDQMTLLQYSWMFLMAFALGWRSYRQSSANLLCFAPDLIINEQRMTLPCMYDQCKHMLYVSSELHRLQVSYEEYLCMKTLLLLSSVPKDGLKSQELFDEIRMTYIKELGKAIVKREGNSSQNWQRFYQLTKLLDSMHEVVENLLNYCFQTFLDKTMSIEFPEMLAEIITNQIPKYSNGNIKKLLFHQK
Method in brief: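 CHO-K1 cells expressing nuclear EA and GR-ED fragments of b-gal; compounds titrated up to 46 uM final, 2 h at 37 C. GR nuclear translocation read as complemented b-gal luminescence after 1 h RT detection.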

[2] = test system: AA1029; assay: qHTS profiling for inhibitors of Plasmodium falciparum proliferation (AID 504749); also: nearly all actives have a fitted effect of over 60% in size; conditions: P. falciparum in erythrocytes, SYBR Green DNA, 72 h; series mostly up to 12.8 µM
Method in brief: (§1)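 SYBR Green fluorescence (ex 485 nm, em 535 nm) reports parasite DNA after 72 h compound exposure of infected red cells at 0.3% parasitemia, 2.5% hematocrit; signal normalized to 0.29 uM artemisinin and vehicle wells.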

[3] = test system: ATS189; assay: as above; conditions: P. falciparum in erythrocytes, SYBR Green DNA, 72 h; series mostly up to 12.8 µM
Method in brief: as §1

[4] = test system: ATS95; assay: as above; conditions: P. falciparum in erythrocytes, SYBR Green DNA, 72 h; series mostly up to 12.8 µM
Method in brief: as §1

[5] = test system: CP237; assay: as above; conditions: P. falciparum in erythrocytes, SYBR Green DNA, 72 h; series mostly up to 12.8 µM
Method in brief: as §1

[6] = test system: CP252; assay: as above; conditions: P. falciparum in erythrocytes, SYBR Green DNA, 72 h; series mostly up to 12.8 µM
Method in brief: as §1

[7] = test system: CP260; assay: as above; conditions: P. falciparum in erythrocytes, SYBR Green DNA, 72 h; series mostly up to 12.8 µM
Method in brief: as §1

[8] = test system: CP265; assay: as above; conditions: P. falciparum in erythrocytes, SYBR Green DNA, 72 h; series mostly up to 12.8 µM
Method in brief: as §1

[9] = test system: CP269; assay: as above; conditions: P. falciparum in erythrocytes, SYBR Green DNA, 72 h; series mostly up to 12.8 µM
Method in brief: as §1

[10] = test system: CP286; assay: as above; conditions: P. falciparum in erythrocytes, SYBR Green DNA, 72 h; series mostly up to 12.8 µM
Method in brief: as §1

[11] = test system: CP305; assay: as above; conditions: P. falciparum in erythrocytes, SYBR Green DNA, 72 h; series mostly up to 12.8 µM
Method in brief: as §1

[12] = test system: CP315; assay: as above; conditions: P. falciparum in erythrocytes, SYBR Green DNA, 72 h; series mostly up to 12.8 µM
Method in brief: as §1

[13] = test system: CP329; assay: as above; conditions: P. falciparum in erythrocytes, SYBR Green DNA, 72 h; series mostly up to 12.8 µM
Method in brief: as §1

[14] = test system: JCK; assay: as above; conditions: P. falciparum in erythrocytes, SYBR Green DNA, 72 h; series mostly up to 12.8 µM
Method in brief: as §1

[15] = test system: N140; assay: as above; conditions: P. falciparum in erythrocytes, SYBR Green DNA, 72 h; series mostly up to 12.8 µM
Method in brief: as §1

[16] = test system: PAD; assay: as above; conditions: P. falciparum in erythrocytes, SYBR Green DNA, 72 h; series mostly up to 12.8 µM
Method in brief: as §1

[17] = test system: PC15; assay: as above; conditions: P. falciparum in erythrocytes, SYBR Green DNA, 72 h; series mostly up to 12.8 µM
Method in brief: as §1

[18] = test system: PC49; assay: as above; conditions: P. falciparum in erythrocytes, SYBR Green DNA, 72 h; series mostly up to 12.8 µM
Method in brief: as §1

[19] = test system: TAB113; assay: as above; conditions: P. falciparum in erythrocytes, SYBR Green DNA, 72 h; series mostly up to 12.8 µM
Method in brief: as §1

[20] = test system: TAB165; assay: as above; conditions: P. falciparum in erythrocytes, SYBR Green DNA, 72 h; series mostly up to 12.8 µM
Method in brief: as §1

Measured: Potency
Potency is read from the fitted curve at half-maximal effect.

CC[C@H](C(=O)[C@H](C)[C@H](O)[C@H](C)CCc1ccc(C)c(O)c1C(=O)O)[C@H]1O[C@](CC)([C@@H]2CC[C@@](O)(CC)[C@H](C)O2)C[C@H]1C
inactive: [1] > 20.6 µM

C[C@@](N)(C(=O)O)c1cccc(CC(=O)O)c1
inactive: [1] > 46 µM

Cc1ncc([N+](=O)[O-])n1C[C@H](O)CCl
inactive: [1] > 20.6 µM | [2] | [3] | [4] | [5] | [6] | [7] | [8] | [9] | [10] | [11] | [12] | [13] | [14] | [15] | [16] | [17] | [18] | [19] | [20]

CC(=O)S[C@H]1CC2=CC(=O)CC[C@@]2(C)[C@H]2CC[C@@]3(C)[C@H](CC[C@]34CCC(=O)O4)[C@@H]12
inactive: [1] > 20.6 µM

CCC(C)(C)C(=O)O[C@@H]1C[C@H](C)C=C2C=C[C@H](C)[C@@H](CC[C@H]3C[C@@H](O)CC(=O)O3)[C@H]21
inactive: [1] > 20.6 µM | [2] | [3] | [4] | [5] | [6] | [7] | [8] | [9] | [10] | [11] | [12] | [13] | [14] | [15] | [17] | [18]

O[C@@](CCN1CCCC1)(c1ccccc1)C1CCCCC1
inactive: [1] > 20.6 µM | [3] | [5] | [6] | [7] | [9] | [10] | [12] | [14] | [19]

CCN[C@@H]1C[C@H](N)[C@H](O[C@H]2OC(CN)=CC[C@H]2N)[C@@H](O)[C@H]1O[C@H]1OC[C@@](C)(O)[C@@H](NC)[C@@H]1O
not listed: [1]
inactive: all other assays above

CCN(CC)CCOC(=O)[C@@H](Cc1cccc2ccccc12)C[C@@H]1CCCO1
not listed: [1] | [4]
inactive: all other assays above

c1ccc2c(c1)CCC[C@@H]2C1=NCCN1
not listed: [1]
inactive: all other assays above

COc1ccccc1OC[C@H](O)CO
not listed: [1]
inactive: all other assays above

Nc1nc(=S)c2ncn([C@H]3O[C@@H](CO)[C@@H](O)[C@@H]3O)c2[nH]1
inactive: [1] > 20.6 µM

CC(=O)O[C@H]1C[C@H]2CC[C@@H]3[C@@H](CC[C@]4(C)[C@H](OC(C)=O)[C@H]([N+]5(C)CCCCC5)C[C@@H]34)[C@]2(C)C[C@H]1[N+]1(C)CCCCC1
inactive: [1] > 20.6 µM

C1CCN2C[C@@H]3C[C@@H](CN4CCCC[C@H]34)[C@H]2C1
inactive: [1] > 20.6 µM and > 46 µM | [2] | [3] | [4] | [5] | [6] | [7] | [8] | [9] | [10] | [11] | [12] | [13] | [14] | [15] | [16] | [17] | [18] | [19] | [20]

CC(C)(C)NC(=O)[C@@H]1C[C@H]2CCCC[C@@H]2CN1C[C@H](O)[C@H](Cc1ccccc1)NC(=O)[C@@H](CC(N)=O)NC(=O)c1ccc2ccccc2n1
inactive: [1] > 20.6 µM

COc1cc2ccc(=O)oc2c(O)c1O
inactive: [1] > 46 µM

COc1ccc2c(c1)N(C[C@@H](C)CN(C)C)c1ccccc1S2
inactive: [1] > 20.6 µM | [2] | [3] | [4] | [6] | [7] | [8] | [9] | [10] | [11] | [12] | [13] | [14] | [15] | [16] | [17] | [18] | [19] | [20]

CC(=O)/C(C)=N\O
inactive: [1] > 46 µM

CC(=O)O[C@H]1C[C@@]2(C)[C@H](C[C@@H](O)[C@H]3[C@@]4(C)CC[C@@H](O)[C@@H](C)[C@H]4CC[C@@]32C)C1=C(CCC=C(C)C)C(=O)O
inactive: [1] > 20.6 µM | [2] | [3] | [4] | [5] | [6] | [7] | [8] | [9] | [10] | [11] | [12] | [13] | [14] | [15] | [16] | [17] | [18] | [19] | [20]

CC/C=C\C[C@H]1C(=O)CC[C@@H]1CC(=O)O
inactive: [1] > 46 µM

CN1CCO[C@H](c2ccccc2)c2ccccc2C1
active: [5] 2 µM
not listed: [1] | [2] | [3] | [4] | [8] | [15] | [19] | [20]
inactive: all other assays above

C/C(=C\CNc1ncnc2nc[nH]c12)CO
inactive: [1] > 46 µM

COC(=O)[C@@H]1[C@@H]2C[C@H]3c4[nH]c5cc(OC)ccc5c4CCN3C[C@@H]2C[C@H](OC(=O)/C=C\c2cc(OC)c(OC)c(OC)c2)[C@H]1OC
active: [2] 3.16 µM | [15] 3.55 µM | [20] 3.16 µM
inactive: [1] > 20.6 µM | [13]

C[C@@]12CCC(=O)C[C@@H]1CC(=O)[C@H]1[C@H]3CCC[C@]3(C)C(=O)C[C@@H]12 (tested in a mixture with another compound)
inactive: [1] > 20.6 µM

Nc1ncnc2c1nc(Br)n2[C@H]1O[C@H]2COP(=O)(O)O[C@H]2[C@@H]1O
inactive: [1] > 46 µM

CCN1CCC[C@@H](OC(=O)C(c2ccccc2)c2ccccc2)C1
active: [5] 1.78 µM
inactive: [1] > 20.6 µM | [4] | [7] | [9] | [10] | [11] | [12] | [13] | [14] | [19]

CC1(C)S[C@@H]2[C@H](NC(=O)COc3ccccc3)C(=O)N2[C@H]1C(=O)O (tested in a mixture with another compound)
inactive: [1] > 20.6 µM

CC1=C(C(=O)O)N2C(=O)[C@@H](NC(=O)[C@@H](N)c3ccc(O)cc3)[C@@H]2SC1
inactive: [1] > 20.6 µM | [2] | [3] | [4] | [5] | [6] | [7] | [8] | [9] | [10] | [11] | [12] | [13] | [14] | [15] | [16] | [17] | [18] | [19] | [20]

COc1ccc(-c2cc(=O)c3c(O)cc(O)cc3o2)cc1
inactive: [1] > 20.6 µM

CCCCC[C@H](O)/C=C\[C@@H]1[C@H](O)CC(=O)[C@@H]1CCCCCCC(=O)O
inactive: [1] > 20.6 µM | [2] | [3] | [4] | [5] | [6] | [7] | [8] | [9] | [10] | [11] | [12] | [13] | [14] | [15] | [16] | [17] | [18] | [19] | [20]

CC1(C)[C@@H](OC(=O)CCC(=O)O)CC[C@@]2(C)[C@H]1CC[C@@]1(C)[C@H]2C(=O)C=C2[C@H]3C[C@](C)(C(=O)O)CC[C@]3(C)CC[C@@]21C
inactive: [1] > 20.6 µM | [2] | [3] | [4] | [5] | [6] | [7] | [8] | [9] | [10] | [11] | [12] | [13] | [14] | [15] | [16] | [17] | [18] | [19] | [20]

Cc1cn([C@@H]2C[C@H](N=[N+]=N)[C@H](CO)O2)c(=O)[nH]c1=O
inactive: [1] > 20.6 µM

CCCCC[C@H](O)/C=C\[C@H]1[C@H](C/C=C\CCCC(=O)O)[C@@H](O)C[C@H]1O (tested in a mixture with another compound)
inactive: [1] > 20.6 µM | [2] | [3] | [4] | [5] | [6] | [7] | [8] | [9] | [10] | [11] | [12] | [13] | [14] | [15] | [16] | [17] | [18] | [19] | [20]

Nc1ncn([C@H]2O[C@@H](CO)[C@@H](O)[C@@H]2O)c(=O)n1
inactive: [1] > 20.6 µM

COC(=O)C1=C(C)NC(C)=C(C(=O)OCCN(C)Cc2ccccc2)[C@H]1c1cccc([N+](=O)[O-])c1
inactive: [1] > 20.6 µM
